# Values joined by “and” are separate entries in the source; they are usually repeats but may differ in a detail not shown here. Identical values can stand only once. Active and inactive are the calls of the source.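 Rule for the calls, unless noted: active = z-score of at least 1.8 in each of two replicates, scored against plate mean and spread of sample wells; inactive = the rest.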
# Experiments:
# [1] = biological target: NAD(+) hydrolase SARM1 (Homo sapiens) (UniProt Q6SZW1); test: blocking NAD cleavage by SARM1 SAM-TIR – cell lysate, NAD-Glo luminescence (AID 1508614;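 active = compound whose remaining NAD level is above about 45 nM, limit read from the data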;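 note: higher remaining NAD means stronger inhibition of SARM1 NADase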); settings: SAM-TIR HEK293T lysate NADase, at 1 µM, stronger effect = higher value
# Sequence of NAD(+) hydrolase SARM1 (Homo sapiens) (Q6SZW1 whole entry, looked up): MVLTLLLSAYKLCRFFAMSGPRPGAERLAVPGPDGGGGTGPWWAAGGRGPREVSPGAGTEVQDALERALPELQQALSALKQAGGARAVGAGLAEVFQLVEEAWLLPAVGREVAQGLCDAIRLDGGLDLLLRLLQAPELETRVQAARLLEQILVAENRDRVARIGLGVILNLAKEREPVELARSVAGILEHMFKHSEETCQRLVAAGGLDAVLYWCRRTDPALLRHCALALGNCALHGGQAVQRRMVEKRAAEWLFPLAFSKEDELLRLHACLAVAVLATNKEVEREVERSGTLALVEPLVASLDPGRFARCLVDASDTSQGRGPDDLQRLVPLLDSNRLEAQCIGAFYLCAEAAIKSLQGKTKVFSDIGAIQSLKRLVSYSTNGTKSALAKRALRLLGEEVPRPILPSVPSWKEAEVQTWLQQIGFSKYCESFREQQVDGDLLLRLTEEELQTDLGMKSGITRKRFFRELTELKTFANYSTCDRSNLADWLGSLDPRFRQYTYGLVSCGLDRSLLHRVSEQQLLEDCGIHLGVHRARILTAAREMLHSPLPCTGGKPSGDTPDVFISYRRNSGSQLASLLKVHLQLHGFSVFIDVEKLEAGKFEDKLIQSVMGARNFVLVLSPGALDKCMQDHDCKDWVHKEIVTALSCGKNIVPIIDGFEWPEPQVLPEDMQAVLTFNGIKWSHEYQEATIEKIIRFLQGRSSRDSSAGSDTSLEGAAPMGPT
# [2] = galactose survival enhancers in mitochondrial complex I cybrids – cell-based, galactose medium, ATP luminescence, primary screen (AID 1645843); settings: complex I mutant cybrid cells, 72 h, stronger effect = higher value;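 note: positive z means more ATP and so rescue of galactose-driven cybrid death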
# [3] = growth inhibition, single agent or in combination, cell-based, chromothripsis tumors, cisplatin or BGB combos (AID 1671449; in the data active = inhibition above about 80%;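 note: cells exposed for 96 hours; 0% = vehicle DMSO and 100% = killing by high DMSO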); settings: LFS_MB_P medulloblastoma cells
# [4] = growth inhibition, single agent and combos, cell-based, chromothripsis tumors, cisplatin or BGB combos (AID 1671450; in the data active = inhibition above about 80%;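 note: cells exposed to compound for four days; 0% = vehicle DMSO and 100% = cell killing by high DMSO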); settings: HDN33 neuroblastoma cells, stronger effect = higher value
# [5] = growth inhibition, single agents and combos, ICB984, cell-based, cisplatin or BGB combos, synergistic combos for chromothripsis tumors (AID 1671451; call rule not given here;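 note: cells exposed for 96 hours before readout; 0% = vehicle DMSO and 100% = killing by high DMSO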); settings: ICB984 medulloblastoma cells, drug combinations, stronger effect = higher value
# [6] = growth inhibition, single agents and combos, LFS_MB_1R, cell-based, cisplatin or BGB combos, synergistic combos for chromothripsis tumors (AID 1671452; in the data active = inhibition above about 80%;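 note: cells exposed for 96 hours before readout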); settings: LFS_MB_1R medulloblastoma cells, stronger effect = higher value
# [7] = growth inhibition, single agents and combos, HTB85, cell-based, BGB or cisplatin IC20 combos, synergistic combos for chromothripsis tumors (AID 1671453; in the data active = inhibition above about 80%;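 note: cells exposed for 96 hours before readout; 0% = vehicle DMSO and 100% = high DMSO killing control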); settings: HTB85 osteosarcoma cells, drug combinations, stronger effect = higher value
# [8] = growth inhibition, single agents and combos, CRL2098, cell-based, BGB or cisplatin IC20 combos, synergistic combos for chromothripsis tumors (AID 1671454; in the data active = inhibition above about 80%;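 note: cells exposed for 96 h before readout; 0% = vehicle DMSO and 100% = killing by high DMSO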); settings: CRL2098 osteosarcoma cells, drug combinations, stronger effect = higher value
# [9] = growth inhibition, single agents and combos, HD-MB03, cell-based, BGB or cisplatin IC20 combos, synergistic combos for chromothripsis tumors (AID 1671455; in the data active = inhibition above about 83%;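 note: 0% = vehicle DMSO and 100% = high DMSO as cytotoxic control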); settings: HD-MB03 medulloblastoma cells, stronger effect = higher value
# [10] = growth inhibition, single agents and combos, UWB1.289, cell-based, BGB or cisplatin combos, synergistic combos for chromothripsis tumors (AID 1671456; in the data active = inhibition above about 80%;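 note: cells exposed to compound for four days; 0% = vehicle DMSO and 100% = killing by high DMSO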); settings: UWB1.289 ovarian carcinoma cells, stronger effect = higher value
# [11] = growth inhibition, single agents and combos, LFS_MB_2R, cell-based, cisplatin combos, synergistic combos for chromothripsis tumors (AID 1671457; in the data active = inhibition above about 80%;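 note: cells exposed to compound for four days before readout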); settings: LFS_MB_2R medulloblastoma cells, stronger effect = higher value
# [12] = growth inhibition, MDA-MB-436, cell-based, BGB or cisplatin combos, synergistic combos for chromothripsis tumors (AID 1671458; call rule not given here;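 note: cells exposed for 96 hours; 0% = vehicle DMSO and 100% = killing by high DMSO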); settings: MDA-MB-436 breast carcinoma growth inhibition, drug combinations, stronger effect = higher value
# [13] = UWB1.289_BRCA1 ovarian cancer growth, cell-based, BGB or cisplatin combinations (AID 1671459; in the data active = inhibition above about 80%); settings: UWB1.289 BRCA1 ovarian carcinoma, drug combinations, stronger effect = higher value
# [14] = drug combination toxicity in non-malignant astrocytes – cell-based, BGB or cisplatin IC20 combos, cytotoxicity control for chromothriptic childhood tumor combination screen (AID 1671460; in the data active = inhibition above about 80%;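 note: cells exposed to compounds for 96 hours before viability readout; 0% = vehicle and 100% = killing control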); settings: Human astrocytes, viability inhibition, drug combinations, at 0.5 µM, stronger effect = higher value
# [15] = BT084 cell growth, single and combined drugs, ICGC_MB145, cisplatin and BGB IC40 combos (AID 1671461; in the data active = inhibition above about 80%;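 note: cells exposed to drugs for 96 hours; 0% = vehicle DMSO and 100% = high DMSO full killing control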); settings: BT084 medulloblastoma cells, drug combinations, stronger effect = higher value
# [16] = RCMB18 cell growth, single agent and combined, cisplatin and BGB IC40 combos (AID 1671462; in the data active = inhibition above about 80%;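 note: cells exposed to compound for four days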); settings: RCMB18 medulloblastoma cells, stronger effect = higher value
# [17] = CRL1545 cell growth, single agent and combined, cisplatin and BGB IC20 combos (AID 1671464; in the data active = inhibition above about 80%;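 note: cells exposed to compound for 96 hours before readout; 0% = vehicle DMSO and 100% = high DMSO killing control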); settings: CRL1545 osteosarcoma cells, stronger effect = higher value
# F380Y = test: BK channel mutant inhibitors and activators – cell-based, U2OS BacMam, thallium flux, beta subunits, selectivity assay, profiling panel (AID 1259406;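 active = thallium flux through the channel raised or lowered by more than 3 SD from vehicle-only wells, actives on both sides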;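 note: initial slope of Thallos dye fluorescence rise after thallium is added; log ratio against the mean of 0.3% DMSO vehicle wells on the same plate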); settings: U2OS BacMam BK variants, at 30 µM
# F380Y/beta1 = test: as above; settings: U2OS BacMam BK variants, at 30 µM
# [18] = measured here: combination with BGB IC40, at 0.05 µM
# [19] = measured here: with BGB IC20 combination, at 0.5 µM
# [20] = measured here: with cisplatin IC20 combination, at 0.5 µM
# [21] = measured here: combination with cisplatin, at 0.5 µM
# [22] = measured here: combination with cisplatin, at 5 µM
structure (smiles),measurement,setting,value
Nc1[nH]c(=O)ncc1F,remaining NAD,[1],10 nM (inactive)
same,z-score,[2],0.61 (inactive)
same,inhibition,"[3]; at 0.5 µM, stronger effect = higher value",35.6% (inactive)
same,inhibition,"[3]; measured here: combination with BGB IC20, at 0.005 µM",-27.5%
same,inhibition,"[3]; measured here: combination with BGB IC40, at 0.005 µM",-28.3%
same,inhibition,[3]; [18],-22%
same,inhibition,"[3]; measured here: combination with cisplatin, at 0.5 µM, stronger effect = higher value",56.8%
same,inhibition,"[3]; measured here: combination with cisplatin, at 5 µM, stronger effect = higher value",-29.9%
same,inhibition,"[4]; BGB combo, at 5 µM",-19.9%
same,inhibition,[4]; at 0.5 µM,-18.6% (inactive)
same,inhibition,"[4]; cisplatin combo, at 5 µM",-41.9%
same,inhibition,[4]; [19],-4.48%
same,inhibition,[4]; [20],-14.6%
same,inhibition,"[4]; single agent, at 5 µM",9.06%
same,inhibition,"[5]; BGB IC20 combo, at 0.005 µM",-28.5%
same,inhibition,"[5]; BGB IC40 combo, at 0.005 µM",-43.6%
same,inhibition,"[5]; BGB IC40 combo, at 0.05 µM",-8.87%
same,inhibition,[5]; at 0.5 µM,-40.6% (inactive)
same,inhibition,"[5]; cisplatin combo, at 0.05 µM",-8.87%
same,inhibition,"[5]; cisplatin combo, at 0.5 µM",-57.1%
same,inhibition,"[5]; cisplatin combo, at 5 µM",-45.6%
same,inhibition,"[5]; measured here: 5 uM single agent, at 5 µM",-3.48%
same,inhibition,[6]; at 0.5 µM,-37.2% (inactive)
same,inhibition,[6]; [18],-0.509%
same,inhibition,[6]; [21],-34.6%
same,inhibition,[6]; [22],-0.132%
same,inhibition,[7]; at 0.5 µM,-19.7% (inactive)
same,inhibition,"[7]; measured here: with BGB IC20, at 0.5 µM",-43%
same,inhibition,"[7]; measured here: with BGB IC20, at 5 µM",-34%
same,inhibition,"[7]; measured here: with cisplatin IC20, at 0.5 µM",-6.71%
same,inhibition,"[7]; measured here: with cisplatin IC20, at 5 µM",-6.3%
same,inhibition,"[7]; single agent, at 5 µM",-19.7%
same,inhibition,[8]; at 0.5 µM,-73.3% (inactive)
same,inhibition,"[8]; measured here: combination with BGB at IC20, at 0.5 µM",-56.9%
same,inhibition,"[8]; measured here: combination with cisplatin at IC20, at 0.5 µM",-90.3%
same,inhibition,[9]; at 0.5 µM,5.78% (inactive)
same,inhibition,"[9]; measured here: combo with BGB at IC20, at 0.5 µM",2.74%
same,inhibition,"[9]; measured here: combo with cisplatin at IC20, at 0.5 µM",10.4%
same,inhibition,[10]; at 0.5 µM,-7.68% (inactive)
same,inhibition,"[10]; measured here: inhibition with BGB combination, at 0.05 µM",-29.7%
same,inhibition,"[10]; measured here: inhibition with cisplatin combination, at 0.05 µM",-21.7%
same,inhibition,[11]; at 0.5 µM,-27.6% (inactive)
same,inhibition,[11]; [21],-24.1%
same,inhibition,[11]; [22],-29.1%
same,inhibition,[12]; at 0.5 µM,-31.1% (inactive)
same,inhibition,"[12]; measured here: BGB combination, at 0.5 µM",-21.4%
same,inhibition,"[12]; measured here: BGB combination, at 5 µM",-20.1%
same,inhibition,"[12]; measured here: cisplatin combination, at 0.5 µM",-54.4%
same,inhibition,"[12]; measured here: cisplatin combination, at 5 µM",-28.4%
same,inhibition,"[13]; BGB combination, concentration series, at 5 µM",-10.1%
same,inhibition,[13]; at 0.5 µM,-22% (inactive)
same,inhibition,"[13]; cisplatin combination, concentration series, at 5 µM",-7.2%
same,inhibition,[14],-16.9% (inactive)
same,inhibition,[14]; measured here: combo with BGB IC20,-11.3%
same,inhibition,[14]; measured here: combo with cisplatin IC20,-15.3%
same,inhibition,[15]; at 0.5 µM,-18.1% (inactive)
same,inhibition,"[15]; cisplatin combination, at 0.5 µM",-7.67%
same,inhibition,"[15]; cisplatin combination, at 5 µM",-29%
same,inhibition,"[15]; measured here: BGB IC40 combination 0.05 uM, at 0.05 µM",-18.5%
same,inhibition,"[15]; single agent, at 5 µM",-35%
same,inhibition,[16]; at 0.5 µM,-4.87% (inactive)
same,inhibition,"[16]; cisplatin combo, at 5 µM",12.7%
same,inhibition,"[16]; measured here: BGB IC40 combination, at 0.05 µM",-1.76%
same,inhibition,[16]; [21],22.6%
same,inhibition,"[16]; single agent, at 5 µM",67.5%
same,inhibition,[17]; at 0.5 µM,-33% (inactive)
same,inhibition,[17]; [19],-8.11%
same,inhibition,[17]; [20],-45.4%
same,inhibition,"[17]; single agent, at 0.05 µM",-16.8%
same,inhibition,"[17]; single agent, at 5 µM",-1.42%
same,log fold change Tl+ flux,F380Y,0.0331 (inactive)
same,log fold change Tl+ flux,F380Y/beta1,0.0164 (inactive)
CCOc1cc(N)c(Cl)cc1C(=O)NCC1CN(Cc2ccc(F)cc2)CCO1 (centres undefined),z-score,[2],0.725 (inactive)
same,log fold change Tl+ flux,F380Y,-0.0328 (inactive)
same,log fold change Tl+ flux,F380Y/beta1,0.0819 (inactive)
CN1CCN(C2=Nc3cc(F)ccc3Cc3ccccc32)CC1,z-score,[2],-0.47 (inactive) and -0.18 (inactive)
same,log fold change Tl+ flux,F380Y,0.06 (inactive)
same,log fold change Tl+ flux,F380Y/beta1,0.0457 (inactive)
O=C1N(c2ccccc2)c2ccccc2C1(Cc1ccncc1)Cc1ccncc1,z-score,[2],-0.165 (inactive) and 0.43 (inactive) and -0.3 (inactive)
same,log fold change Tl+ flux,F380Y,0.0425 (inactive)
same,log fold change Tl+ flux,F380Y/beta1,-0.0119 (inactive)
CN1[C@@H]2CC[C@H]1CC(OC(=O)c1c[nH]c3ccccc13)C2 (some centres undefined),remaining NAD,[1],10 nM (inactive)
same,z-score,[2],-0.025 (inactive) and 0.755 (inactive)
same,log fold change Tl+ flux,F380Y,0.0406 (inactive)
same,log fold change Tl+ flux,F380Y/beta1,0.0426 (inactive)
Cc1ccc(NC(=O)c2ccc(CN3CCN(C)CC3)cc2)cc1Nc1nccc(-c2cccnc2)n1,remaining NAD,[1],10 nM (inactive)
same,z-score,[2],-1.09 (inactive) and -0.785 (inactive)
same,log fold change Tl+ flux,F380Y,0.141 (active)
COC(=O)CCc1ccc(OCC(O)CNC(C)C)cc1 (centres undefined),z-score,[2],0.52 (inactive) and 0.07 (inactive)
same,log fold change Tl+ flux,F380Y,-0.0174 (inactive)
same,log fold change Tl+ flux,F380Y/beta1,0.0192 (inactive)
CCN1CCC[C@H]1CNC(=O)c1cc(S(N)(=O)=O)ccc1OC,z-score,[2],0.65 (inactive) and 0.075 (inactive) and 0.505 (inactive)
same,log fold change Tl+ flux,F380Y,-0.0719 (inactive)
same,log fold change Tl+ flux,F380Y/beta1,0.000794 (inactive)

# Reference: PubChem BioAssay
